We go through 6 compounds from PubChem BioAssay (NCATS).

Experiment [1] addresses Thioredoxin reductase 1, cytoplasmic (Rattus norvegicus) (UniProt O89049). Description: qHTS Assay for Substrates of Mammalian Selenoprotein Thioredoxin Reductase 1 (TrxR1) (AID 488772).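 Note: series mostly up to about 57 µM; 0% is about no effect; a drop in NADPH fluorescence below the no-compound background marks a TrxR1 substrate.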 The method, boiled down: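 In this dual-purpose format, potential substrates are identified from the first fluorescence read after selenite addition, not from the 8-minute delta. Rat enzyme is preincubated with NADPH and then with compound at ~22 deg C.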
Background: Quantitative high-throughput screening tests each substance at several concentrations.

For experiment [2] the target is unchanged. The experiment can be described thus: qHTS Assay for Inhibitors of Mammalian Selenoprotein Thioredoxin Reductase 1 (TrxR1) (AID 488773). Note: nearly all actives have a fitted effect of over 40% in size. Note: potency is the fitted concentration of half-maximal effect. The following applies: Potency: inhibition. The method, boiled down: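 Inhibition is scored from the loss of NADPH fluorescence between first and last reads of an 8-min kinetic run. Selenite (400 uM) was the substrate, added after 15 min compound preincubation at room temperature.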

Experiment [3] deals with Flap endonuclease 1 (Homo sapiens) (UniProt P39748). Description: qHTS Validation Assay for the Inhibitors of Human Flap endonuclease 1 (FEN1) (AID 488816). Note: potency is the fitted concentration of half-maximal effect. The method, boiled down:
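qHTS format: compounds and 10 nM FEN1 incubated 15 min at room temperature before adding 50 nM substrate. Cleavage followed by reads at 0 and 15 min; normalized data fitted to a four-parameter Hill curve.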

Experiment [4] deals with M-phase phosphoprotein 8 (Homo sapiens) (UniProt Q99549). Description: qHTS Validation Assay for Inhibitors for MPP8 Chromodomain Interactions with Methylated Histone Tails (AID 488949). Note: nearly all actives have a fitted effect of over 55% in size. Note: potency is the fitted concentration of half-maximal effect. The method, boiled down:
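MPP8 (50 nM) was preincubated with biotinylated H3(1-18)K9me3 peptide (50 nM) in PBS pH 7.4, 0.01% Tween-20 for 30 min at room temperature, then with compounds for 30 min; binding was detected by AlphaScreen.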

The target of experiment [5] is Methanococcus maripaludis chaperonin (MmCpn) (UniProt Q6LX38). Description: High-Throughput Screening for Modulators of Cytosolic Chaperonin Activity: MmCpn Primary Screen (AID 488978).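 Note: 50 nM MmCpn enzyme hydrolysing 30 µM ATP at 37 °C; 0% is about no effect.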 In outline: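 MmCpn (50 nM final) was preincubated with compound 5 min at RT, then 30 uM ATP (final) was added and the reaction ran 10 min at 37C. ADP produced was detected by Transcreener HTRF (ex 320 nm; em 590/665 nm).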

Experiment [6] addresses Transient receptor potential cation channel subfamily V member 1 (Homo sapiens) (UniProt Q8NER1). The experiment can be described thus: HTS Assay for Compounds that Act as Enhancers of the Vanilloid Receptor 1 (AID 488979). Note: 0% is about no effect. The method, boiled down:
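Calcium influx kinetics via Fluo-8 (480/520 nm) in TRPV1-expressing cells, 2000/well cultured overnight at 35.5C. Compound-alone read 3 min (agonist phase), followed by EC20 capsaicin challenge for 2 min (enhancer phase).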

Experiment [7] deals with D(1A) dopamine receptor (Homo sapiens) (UniProt P21728). The experiment can be described thus: HTS Assay for Allosteric Agonists of the Human D1 Dopamine Receptor: Primary Screen for Agonists (AID 488981). Note: 0% is about no effect. The method, boiled down:
(§1)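 Calcium flux in an inducible, force-coupled HEK293 Trex D1 line (overnight at 30 C): agonist mode is the 180 s kinetic read after compound; potentiator mode is the following 180 s read after dopamine at EC20.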

Experiment [8] shares this target. Description: HTS Assay for Allosteric Agonists of the Human D1 Dopamine Receptor: Primary Screen for Potentiators (AID 488982). Note: 0% is about no effect. In outline: as §1
Experiment [9] shares this target. The experiment can be described thus: HTS Assay for Allosteric Agonists of the Human D1 Dopamine Receptor: Primary Screen for Antagonists (AID 488983).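 Note: calcium flux response to an EC80 dopamine challenge measured with no-wash dye; % is set by controls: 0 for no effect and ±100 for the full control effect; nearly all actives have a fitted effect of over 65% in size.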 The method, boiled down: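 Calcium flux readout, no-wash dye, inducible HEK293 T-REx D1 line (force-coupled). Compound added after 10 s baseline, 180 s kinetic read; then dopamine at EC80, further 180 s read.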
The target of experiment [10] is Thyrotropin-releasing hormone receptor (Homo sapiens) (UniProt P34981). The experiment can be described thus: qHTS for Small Molecule Agonists and Allosteric Enhancers of Human TRH Receptor: Validation Screen for Agonists (AID 493127;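 active = calcium activation more than 3 SD above the typical response in the agonist read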;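 note: intracellular calcium rise by fluo-8 fluorescence before TRH EC20 addition; 0% is about no effect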). Particulars: TRH receptor agonist cell assay; at 2 µM; stronger effect = higher value. In outline: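 Read-out: intracellular calcium release measured kinetically by FDSS (fluo-8, ex 480/em 530 nm), 1 reading/s after a 10-cycle baseline. TRHR cells, 2000/well, cultured 18 h at 33.5C, dye-loaded at room temp. Compound-evoked positive calcium signal flags agonists.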

Experiment [11] is described as follows: Nrf2 qHTS screen for inhibitors: Validation (AID 493153; active = well fitted inhibition curve with a large enough effect in the main read-out, with a control signal flat, not every such curve was filed as active). The following applies: Potency: luciferase luminescence; viability change: measured here: cytotoxicity max response. The method, boiled down: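 Concentration-response test in A549 ARE_Fluc reporter cells (5% FBS OPTI-MEM), compound exposure 18-24 h at 37°C, 5% CO2. Cell viability measured first by CellTiter-Fluor fluorescence; ARE-driven luciferase luminescence then measured as Nrf2 activity.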

A short description of experiment [12]: qHTS for Inhibitors of Cell Surface uPA Generation: Validation Assay (AID 493164).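 Note: RAW 264.7 macrophage cells exposed to compound for 18 h; 0% is about no effect.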 The method, boiled down: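 Compounds are titrated over seven points (2.45 nM–38.3 uM final) onto pre-plated RAW 264.7 cells and incubated for 18 h. Retained intracellular ATP, measured with ATP-Lite, indicates blocked lethal factor entry.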
A short description of experiment [13]: Validation screen for small molecules that induce DNA re-replication in SW480 colon adenocarcinoma cells (AID 504364). Note: 0% is about no effect. The method, boiled down:
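Read-out: total Hoechst intensity of nuclei by fluorescence scanning imager; hits raise the fraction of nuclei with elevated DNA content. Cells received compound for 48 hr at 37 C before a 40 min stain.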

Experiment [14] concerns the target Peptidyl-prolyl cis-trans isomerase NIMA-interacting 1 (Homo sapiens) (UniProt Q13526). Description: qHTS Validation Assay to Find Inhibitors of Pin1 (AID 504536; active = well fitted inhibition curve with a large enough effect in the polarisation, with a control signal flat, not every such curve was filed as active; the % refers to the polarisation;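 note: 0% = full Pin1 enzyme wells and -100% = no-enzyme wells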). The method, boiled down:
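Fluorescence polarization competition: compounds (titration) displace HiFluor-488-labeled Pin1-1b peptide from Pin1 (0.3 uM final) in pH 7.5 HEPES buffer with DTT, 10 min at room temperature; %Activity normalized to no-enzyme wells, curves fitted.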

Experiment [15] addresses Ubiquitin carboxyl-terminal hydrolase 1 (Homo sapiens) (UniProt O94782). Description: Inhibitors of USP1/UAF1: Pilot qHTS (AID 504865). Note: nearly all actives have a fitted effect of over 35% in size. Note: potency is the fitted concentration of half-maximal effect. The method, boiled down: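 USP1/UAF1 complex (1nM) preincubated with compound 15 min at room temperature, then Ub-Rho substrate (150nM final) added. Fluorescence read kinetically at 480/540 nm, 6 reads every 60 seconds. Buffer: 50mM HEPES pH 7.8, 0.5mM EDTA, 0.1 mg/ml BSA, 1mM TCEP, 0.01% Tween-20.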

Experiment [16] can be described thus: Quantitative high throughput screen for delayed death inhibitors of the malarial parasite plastid, 48 hour incubation (AID 488752). Note: nearly all actives have a fitted effect of over 65% in size. Note: potency is the fitted concentration of half-maximal effect. In outline:
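Luciferase-expressing P. falciparum in RBCs, 2% Hct, 0.1% parasitemia final; RPMI 1640 + 0.5% Albumax; 48 h, 37 C, 5% CO2; luminescence readout, signal drop = growth inhibition.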

Experiment [17] deals with Chromobox protein homolog 1 (Homo sapiens) (UniProt P83916). The experiment can be described thus: qHTS Validation Assay for Inhibitors of HP1-beta Chromodomain Interactions with Methylated Histone Tails (AID 488953). Note: nearly all actives have a fitted effect of over 50% in size. Note: potency is the fitted concentration of half-maximal effect. In outline: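 AlphaScreen proximity readout: streptavidin donor and Ni-chelate acceptor beads, 10 ug/mL final, 30 min dark, RT. Complex of 50 nM HP1-beta and 50 nM b-H3(1-18)K9me3 formed 30 min, then compound-treated 30 min; PBS pH 7.4/0.01% Tween-20.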

The target of experiment [18] is Phosphoglycerate kinase, glycosomal (Trypanosoma brucei brucei) (UniProt P07378). The experiment can be described thus: qHTS Validation Assay to Find Inhibitors of Phosphoglycerate Kinase (AID 504547). Note: potency is the fitted concentration of half-maximal effect. The method, boiled down:
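Luminescence end-point (Kinase-Glo Plus, 10 min) after a 60 min room-temperature coupled reaction. GAPDH at 100nM final supplies 1,3-BPG to PGK. Buffer: 100mM TEA pH 7.6, 5mM MgCl2, 0.01% Tween-20. Wells lacking PGK served as controls.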

Experiment [19] concerns the target phosphoglycerate mutase (Leishmania major) (UniProt Q4Q090). The experiment can be described thus: qHTS Validation Assay to Find Inhibitors of Phosphoglycerate Mutase (AID 504548). Note: potency is the fitted concentration of half-maximal effect. The following applies: Potency: inhibition qHTS. In outline: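 L. major PGAM (1.25nM final) was added to substrate buffer and pinned compound, incubated 45 minutes at room temperature, then Kinase-GloPlus added; luminescence read after 10 minutes. Buffer: 100 mM TEA pH 7.6, 5 mM MgCl2, 0.01% Tween-20.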

“And” between values parts separate entries of the source, which are not always exact repeats. Equal values may be shown once. Inconclusive results are not listed. The source made the active and inactive calls. Unless noted, calls come from the whole dose curve; as a rule, active = well fitted curve in the direction sought with a large enough effect; inconclusive = small, poorly fitted or top-dose-only effect, or another doubt; inactive = no such curve, though single readings can be large; an effect the other way counts as inactive or inconclusive.

Chain of Peptidyl-prolyl cis-trans isomerase NIMA-interacting 1 (Homo sapiens) (Q13526 whole entry, looked up): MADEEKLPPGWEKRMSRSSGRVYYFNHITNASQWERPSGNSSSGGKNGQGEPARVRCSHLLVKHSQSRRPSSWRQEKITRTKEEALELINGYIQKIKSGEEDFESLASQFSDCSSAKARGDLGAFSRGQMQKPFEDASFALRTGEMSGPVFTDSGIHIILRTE
Chain of Transient receptor potential cation channel subfamily V member 1 (Homo sapiens) (Q8NER1 whole entry, looked up): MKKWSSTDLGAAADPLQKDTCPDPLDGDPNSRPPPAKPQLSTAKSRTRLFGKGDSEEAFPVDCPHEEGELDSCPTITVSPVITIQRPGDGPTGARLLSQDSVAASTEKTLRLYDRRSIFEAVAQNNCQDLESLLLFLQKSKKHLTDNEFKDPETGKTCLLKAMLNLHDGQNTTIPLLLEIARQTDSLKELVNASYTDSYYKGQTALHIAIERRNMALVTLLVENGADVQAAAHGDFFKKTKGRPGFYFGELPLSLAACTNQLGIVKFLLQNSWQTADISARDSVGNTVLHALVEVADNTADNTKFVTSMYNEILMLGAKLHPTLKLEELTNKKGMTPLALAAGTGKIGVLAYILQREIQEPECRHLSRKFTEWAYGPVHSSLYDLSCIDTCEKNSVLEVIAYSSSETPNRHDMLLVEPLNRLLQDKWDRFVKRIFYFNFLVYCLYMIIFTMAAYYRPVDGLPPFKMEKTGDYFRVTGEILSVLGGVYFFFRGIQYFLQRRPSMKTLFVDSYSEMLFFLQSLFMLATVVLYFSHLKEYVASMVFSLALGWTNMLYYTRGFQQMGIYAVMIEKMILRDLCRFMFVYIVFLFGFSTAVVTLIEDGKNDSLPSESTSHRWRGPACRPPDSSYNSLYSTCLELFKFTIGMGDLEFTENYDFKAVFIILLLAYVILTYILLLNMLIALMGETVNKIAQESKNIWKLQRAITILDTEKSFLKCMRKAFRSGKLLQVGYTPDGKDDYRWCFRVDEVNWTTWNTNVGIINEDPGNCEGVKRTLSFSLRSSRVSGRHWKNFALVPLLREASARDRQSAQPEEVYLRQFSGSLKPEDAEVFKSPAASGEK
Chain of Methanococcus maripaludis chaperonin (MmCpn) (Q6LX38 1-543): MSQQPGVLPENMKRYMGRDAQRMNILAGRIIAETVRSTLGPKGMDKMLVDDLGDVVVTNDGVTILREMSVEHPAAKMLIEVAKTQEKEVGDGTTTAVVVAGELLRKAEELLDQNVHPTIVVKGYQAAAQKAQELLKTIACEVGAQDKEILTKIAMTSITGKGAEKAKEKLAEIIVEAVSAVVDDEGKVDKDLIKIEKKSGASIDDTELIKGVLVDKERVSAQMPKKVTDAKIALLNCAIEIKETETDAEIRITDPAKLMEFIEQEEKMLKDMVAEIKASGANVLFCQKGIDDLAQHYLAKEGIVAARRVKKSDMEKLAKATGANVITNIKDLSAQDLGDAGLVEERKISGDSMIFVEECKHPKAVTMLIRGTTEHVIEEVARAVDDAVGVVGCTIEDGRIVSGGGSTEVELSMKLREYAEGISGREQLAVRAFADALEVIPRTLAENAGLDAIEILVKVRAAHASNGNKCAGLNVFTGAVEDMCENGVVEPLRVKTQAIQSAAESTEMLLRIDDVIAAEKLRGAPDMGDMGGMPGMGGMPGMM
Chain of Flap endonuclease 1 (Homo sapiens) (P39748 whole entry, looked up): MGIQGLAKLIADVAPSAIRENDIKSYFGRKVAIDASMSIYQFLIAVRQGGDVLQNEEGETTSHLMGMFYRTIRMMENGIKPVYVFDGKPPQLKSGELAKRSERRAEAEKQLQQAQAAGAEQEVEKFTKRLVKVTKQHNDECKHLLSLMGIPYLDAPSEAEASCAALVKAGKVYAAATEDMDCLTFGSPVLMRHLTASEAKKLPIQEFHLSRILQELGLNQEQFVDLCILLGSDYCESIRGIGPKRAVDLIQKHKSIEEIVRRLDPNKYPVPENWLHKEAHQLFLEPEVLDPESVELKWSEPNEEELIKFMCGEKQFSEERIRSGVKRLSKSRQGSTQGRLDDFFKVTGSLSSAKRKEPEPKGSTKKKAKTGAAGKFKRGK
Chain of Ubiquitin carboxyl-terminal hydrolase 1 (Homo sapiens) (O94782 whole entry, looked up): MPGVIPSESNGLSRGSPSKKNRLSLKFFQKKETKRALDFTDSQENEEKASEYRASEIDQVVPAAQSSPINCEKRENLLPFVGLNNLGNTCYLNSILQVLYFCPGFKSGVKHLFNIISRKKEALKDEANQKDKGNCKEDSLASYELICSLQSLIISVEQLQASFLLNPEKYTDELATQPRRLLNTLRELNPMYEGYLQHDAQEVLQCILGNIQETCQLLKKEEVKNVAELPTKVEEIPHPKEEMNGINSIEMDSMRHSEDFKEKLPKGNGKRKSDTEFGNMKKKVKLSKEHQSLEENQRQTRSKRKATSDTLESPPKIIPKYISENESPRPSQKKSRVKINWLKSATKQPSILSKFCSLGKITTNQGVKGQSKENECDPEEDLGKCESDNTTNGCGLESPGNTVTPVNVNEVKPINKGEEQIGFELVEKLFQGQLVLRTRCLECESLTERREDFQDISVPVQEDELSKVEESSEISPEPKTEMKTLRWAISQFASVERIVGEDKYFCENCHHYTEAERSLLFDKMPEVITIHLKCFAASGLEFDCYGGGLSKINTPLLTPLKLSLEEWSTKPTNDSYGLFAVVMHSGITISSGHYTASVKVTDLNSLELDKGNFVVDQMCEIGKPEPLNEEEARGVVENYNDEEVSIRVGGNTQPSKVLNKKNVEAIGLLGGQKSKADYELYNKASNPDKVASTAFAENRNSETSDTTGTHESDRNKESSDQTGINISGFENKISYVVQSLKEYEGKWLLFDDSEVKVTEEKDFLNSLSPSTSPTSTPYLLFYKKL
Chain of Thyrotropin-releasing hormone receptor (Homo sapiens) (P34981 whole entry, looked up): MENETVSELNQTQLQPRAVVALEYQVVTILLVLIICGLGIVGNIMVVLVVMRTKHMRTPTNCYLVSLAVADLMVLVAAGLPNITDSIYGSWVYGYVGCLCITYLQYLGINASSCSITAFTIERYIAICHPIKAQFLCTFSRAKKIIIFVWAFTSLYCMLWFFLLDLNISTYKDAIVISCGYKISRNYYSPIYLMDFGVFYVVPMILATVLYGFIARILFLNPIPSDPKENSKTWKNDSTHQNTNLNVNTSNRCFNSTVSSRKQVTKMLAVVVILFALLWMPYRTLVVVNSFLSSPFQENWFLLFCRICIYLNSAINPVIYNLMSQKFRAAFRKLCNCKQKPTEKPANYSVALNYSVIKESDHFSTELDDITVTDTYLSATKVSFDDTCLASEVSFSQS
Chain of D(1A) dopamine receptor (Homo sapiens) (P21728 whole entry, looked up): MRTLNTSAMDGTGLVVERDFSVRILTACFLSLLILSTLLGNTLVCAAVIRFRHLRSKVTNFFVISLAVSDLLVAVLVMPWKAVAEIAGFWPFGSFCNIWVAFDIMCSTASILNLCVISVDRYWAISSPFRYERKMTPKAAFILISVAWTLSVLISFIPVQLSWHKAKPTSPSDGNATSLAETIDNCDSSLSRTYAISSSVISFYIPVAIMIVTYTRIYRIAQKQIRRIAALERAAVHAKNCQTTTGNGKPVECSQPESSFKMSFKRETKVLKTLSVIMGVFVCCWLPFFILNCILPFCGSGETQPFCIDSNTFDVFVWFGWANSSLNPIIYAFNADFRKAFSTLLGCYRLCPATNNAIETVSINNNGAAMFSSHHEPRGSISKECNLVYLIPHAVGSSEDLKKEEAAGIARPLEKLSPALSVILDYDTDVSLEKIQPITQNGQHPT
Chain of Phosphoglycerate kinase, glycosomal (Trypanosoma brucei brucei) (P07378 whole entry, looked up): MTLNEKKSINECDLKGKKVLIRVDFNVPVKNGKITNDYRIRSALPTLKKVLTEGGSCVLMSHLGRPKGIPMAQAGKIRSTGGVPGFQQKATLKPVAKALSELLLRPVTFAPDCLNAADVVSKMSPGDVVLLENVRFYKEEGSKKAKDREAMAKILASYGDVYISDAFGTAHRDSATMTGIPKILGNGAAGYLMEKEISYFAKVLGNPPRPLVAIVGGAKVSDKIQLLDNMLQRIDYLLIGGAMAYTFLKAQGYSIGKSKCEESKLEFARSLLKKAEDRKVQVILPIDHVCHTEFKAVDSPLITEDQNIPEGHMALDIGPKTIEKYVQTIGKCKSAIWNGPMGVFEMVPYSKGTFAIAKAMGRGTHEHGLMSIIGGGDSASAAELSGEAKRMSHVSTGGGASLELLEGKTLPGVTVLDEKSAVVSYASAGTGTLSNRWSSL
Chain of phosphoglycerate mutase (Leishmania major) (Q4Q090 1-553): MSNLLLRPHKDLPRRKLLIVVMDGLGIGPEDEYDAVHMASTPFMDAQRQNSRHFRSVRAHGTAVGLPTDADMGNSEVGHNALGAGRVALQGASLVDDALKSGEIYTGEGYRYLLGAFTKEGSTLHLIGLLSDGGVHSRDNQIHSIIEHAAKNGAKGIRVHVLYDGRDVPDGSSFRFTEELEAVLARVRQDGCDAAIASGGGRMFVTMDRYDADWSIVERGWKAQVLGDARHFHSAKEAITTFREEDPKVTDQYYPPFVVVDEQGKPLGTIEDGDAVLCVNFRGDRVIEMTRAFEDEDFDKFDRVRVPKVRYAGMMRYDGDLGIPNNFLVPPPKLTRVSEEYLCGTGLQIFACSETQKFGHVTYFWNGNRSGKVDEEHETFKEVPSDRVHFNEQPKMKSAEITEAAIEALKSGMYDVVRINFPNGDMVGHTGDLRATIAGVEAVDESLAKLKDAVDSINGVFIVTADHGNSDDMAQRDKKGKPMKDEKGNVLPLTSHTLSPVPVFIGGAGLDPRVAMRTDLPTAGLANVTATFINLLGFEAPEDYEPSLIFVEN
Chain of Chromobox protein homolog 1 (Homo sapiens) (P83916 whole entry, looked up): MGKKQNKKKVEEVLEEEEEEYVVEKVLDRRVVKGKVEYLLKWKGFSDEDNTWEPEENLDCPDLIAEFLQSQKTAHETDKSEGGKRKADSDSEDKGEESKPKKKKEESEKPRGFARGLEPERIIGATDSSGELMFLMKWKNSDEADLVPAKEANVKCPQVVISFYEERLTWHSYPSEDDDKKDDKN

For `Cc1cccc(C#Cc2ccccc2)n1`, the compound was called inactive in experiment [1], in experiment [5], in [6], in experiment [7], in experiment [12] and in experiment [14]. Also, the Potency entry in experiment [2], in experiment [3], in [4], in experiment [8], in experiment [9] and in experiment [11] was “inactive” in each case. Besides, the Potency entry in [13] and in experiment [15] was “inactive” throughout. In addition, the activation in [10] is -5.31% (inactive). Moreover, the viability change in experiment [11] worked out at 2%.
For the compound `O=c1c(O)c(-c2cc(O)c(O)c(O)c2)oc2cc(O)cc(O)c12`, the Potency entry in experiment [16], in experiment [8], in experiment [11], in experiment [13] and in [19] was “inactive” each time. In addition, the compound was classed as inactive in [1], in [5], in [6], in experiment [7] and in experiment [12]. Also, the Potency was 13.4 µM (active) in experiment [2]; 1.5 µM (active) in experiment [3]; 6.31 µM (active) and 8.44 µM (active) in [4]; 14.1 µM (active) in [17]; 3.01 µM (active) in experiment [18]. In experiment [10], the activation was 1.38% (inactive). The viability change in experiment [11] was -7.68%.
Regarding `CC(C)c1ccc2c(c1)c(SC(C)(C)C)c(CC(C)(C)C(=O)O)n2Cc1ccc(Cl)cc1`, the Potency in [16] was 13.1 µM (active); in experiment [15], 25.1 µM (active) and 50.1 µM (active). For the same compound, the Potency result in experiment [2], in experiment [4], in experiment [17], in [8], in experiment [9] and in experiment [13] was “inactive” in each case. Moreover, the Potency entry in [18] and in experiment [19] was “inactive” in each case. Moreover, the outcome in experiment [5], in [7], in experiment [12] and in experiment [14] was inactive. The activation in experiment [10] is 1.38% (inactive).
As to `O=Nc1c(-c2c(O)[nH]c3cc(Br)ccc23)[nH]c2ccccc12`, the Potency in experiment [16] is 10.4 µM (active); in experiment [4], 3.55 µM (active) and 5.97 µM (active); in experiment [17], 2.82 µM (active); in experiment [19] it was 21.3 µM (active). For the same compound, the compound was called inactive in experiment [1], in experiment [6], in experiment [7], in [12] and in experiment [14]. Further, the Potency entry in experiment [2], in experiment [3], in experiment [8], in [13] and in experiment [15] was “inactive” in each case. The activation in experiment [10] was -8.62% (inactive).
As to `CCOC(=O)C(C)Oc1cccc2c(=O)n(CC(=O)Nc3ccc4c(c3)OCCO4)ccc12` (stereo not given), the result in experiment [1], in [5], in experiment [7] and in experiment [12] was inactive. Further, the Potency entry in experiment [2], in experiment [3], in experiment [4], in experiment [17], in experiment [8] and in experiment [9] was “inactive” in each case. For the same compound, the Potency entry in experiment [11], in experiment [18], in experiment [19] and in experiment [15] was “inactive” throughout. Further, the viability change in experiment [11] is -3.9%.
With `OC(CN1CCN(c2cccc(Cl)c2)CC1)C(c1ccccc1)c1ccccc1` (stereo not given), the Potency entry in experiment [16], in [2], in experiment [3], in experiment [4], in [8] and in experiment [9] was “inactive” throughout. Moreover, the Potency result in experiment [11], in experiment [18], in experiment [19] and in [15] was “inactive” throughout. The outcome in experiment [5], in experiment [6], in [7], in [12] and in [14] was inactive. For the same compound, the activation in experiment [10] was 2.44% (inactive). Moreover, the viability change in experiment [11] amounted to 1.98%.
